Reference: PubChem BioAssay AID652016 (National Center for Advancing Translational Sciences (NCATS), 2013)
Records with an inconclusive call do not appear. Values without a mark were called inactive. Calls of active or inactive are those of the source. The call rests on the fitted dose curve; in most records, active means well fitted inhibition curve with a large enough effect; inconclusive means small, poorly fitted or top-dose-only effect; inactive means flat fitted curve, though single readings scatter.

These compounds were tested against Luciferin 4-monooxygenase (Photinus pyralis) (UniProt P08659) (assay: qHTS Assay for Inhibitors of Firefly Luciferase from the GSK Published Protein Kinase Inhibitor Set). Conditions: purified firefly luciferase, luminescence inhibition; series mostly up to 57.5 µM; activity change, negative = inhibition: at the top concentration.
Luciferin 4-monooxygenase (Photinus pyralis), sequence (P08659 whole entry, looked up): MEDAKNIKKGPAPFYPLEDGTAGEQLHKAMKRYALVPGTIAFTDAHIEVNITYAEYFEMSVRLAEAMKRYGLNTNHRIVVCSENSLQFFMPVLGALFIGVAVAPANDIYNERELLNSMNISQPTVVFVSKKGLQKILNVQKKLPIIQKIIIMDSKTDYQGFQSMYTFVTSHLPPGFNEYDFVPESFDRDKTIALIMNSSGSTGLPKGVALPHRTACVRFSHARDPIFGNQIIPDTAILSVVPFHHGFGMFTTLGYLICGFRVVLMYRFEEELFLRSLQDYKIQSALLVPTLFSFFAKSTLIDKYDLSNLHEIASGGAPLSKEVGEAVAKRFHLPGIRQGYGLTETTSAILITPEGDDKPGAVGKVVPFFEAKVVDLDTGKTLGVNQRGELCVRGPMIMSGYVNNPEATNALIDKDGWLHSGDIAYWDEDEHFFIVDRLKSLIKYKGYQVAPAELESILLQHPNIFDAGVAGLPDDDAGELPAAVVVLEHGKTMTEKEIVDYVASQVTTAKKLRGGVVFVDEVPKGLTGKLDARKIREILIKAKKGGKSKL
Method in brief: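 Enzyme-level luminescence assay: compounds titrated (about 60uM down to 300pM) into substrate buffer (10uM ATP, 10uM D-luciferin, pH 7.5 Tris acetate with Mg, Tween-20, BSA), then 10nM firefly luciferase added; read after ~5 min.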
On the % scale 0 is the no-effect control and ±100 the full control effect; potency means the concentration at half of the fitted maximal effect.

| Structure (SMILES) | Potency | activity change, negative = inhibition [%] |
| --- | --- | --- |
| COc1cc2ncn(-c3cc(OC(C)c4ccccc4Cl)c(C(N)=O)s3)c2cc1OC (stereo not drawn) | inactive | – |
| CC(=Nc1ccc(S(N)(=O)=O)cc1)c1c(O)[nH]c2ccccc12 | 3.66 µM (active) | – |
| COc1cc(Nc2nccc(-c3cnn4ncccc34)n2)cc(OC)c1 | – | -15.6 |
| Cc1ccc(NC(=O)c2ccnc(N3CCCC3)c2)cc1-c1ccc(C(=O)NCC2CC2)cc1 | – | -8.62 |
| O=C1NC(=O)C(c2cccc([N+](=O)[O-])c2)=C1Nc1cc(Cl)c(O)c(Cl)c1 | – | -10.5 |
| CCS(=O)(=O)c1ccc(OC)c(Nc2ncc(-c3cccc(OC)c3)o2)c1 | – | -4.23 |
| Fc1ccc(-c2ncn(C3CCNCC3)c2-c2ccnc(Oc3ccc(F)c(F)c3)n2)cc1 | – | 3 |
| CC(C)=Cc1cccc2[nH]c(O)c(N=Nc3ccc(S(N)(=O)=O)cc3)c12 | – | 3.89 |
| COc1ccc(C2=C(N3CCc4ccccc43)C(=O)NC2=O)cc1 | – | -13.5 |
| COC(=O)Nc1nc2ccc(Oc3ccc(NC(=O)Nc4ccccc4)cc3)cc2[nH]1 | 14.6 µM (active) | – |
| Cc1ccc2c(-c3ccnc(Nc4ccccc4)n3)c(-c3ccc(F)cc3)nn2n1 | – | 1.59 |
| CCOc1ccc2c(-c3ccnc(Nc4cccc(C(F)(F)F)c4)n3)cnn2n1 | – | 11.5 |
| CCc1nn2ncccc2c1-c1ccnc(NC2CC2)n1 | – | 8.67 |
| COc1ccc(-c2nn3ncccc3c2-c2ccnc(Nc3ccc4c(c3)OCCO4)n2)cc1 | – | -11 |
| O=C(OC1CNC(C#Cc2cc3ncnc(Nc4ccc5c(ccn5Cc5cc(F)ccc5F)c4)c3s2)C1)N1CCOCC1 (stereo not drawn) | – | -6.86 |
| CN1CCC(n2cnc(-c3ccc(F)cc3)c2-c2ccnc(N)n2)CC1 | – | -4.55 |
| COC(=O)Nc1nc2ccc(Sc3ccc(NC(=O)Nc4cc(C(F)(F)F)ccc4F)cc3)cc2[nH]1 | – | 15 |

| Structure (SMILES) | Potency | activity change, negative = inhibition [%] |
| --- | --- | --- |
| COc1ccc(-c2ccncc2)cc1C(N)=O | – | 6.06 |
| NC(=O)Cc1ccccc1Oc1nccc(-c2c(-c3ccc(F)cc3)ncn2C2CCNCC2)n1 | – | 0.77 |
| O=C1Nc2ccc(C(=O)c3ccco3)cc2/C1=C/c1cc(Cl)c(O)c(Cl)c1 | 18.3 µM (active) | – |
| COc1cc2c(cc1Nc1nc(Nc3ccsc3C(N)=O)c3cc[nH]c3n1)N(C(=O)CN(C)C)CCC2(C)C | – | 9.8 |
| Nc1ncnc2occ(-c3ccc(NC(=O)Nc4cccc(C(F)(F)F)c4)cc3)c12 | – | 4.49 |
| O=C(Nc1n[nH]c2cc(-c3ccccc3)ccc12)C1CC1 | 18.3 µM (active) | – |
| O=C1NC(=O)C(c2ccccc2Cl)=C1Nc1cccc(O)c1 | – | -8.83 |
| COc1ccc2cc(-c3c(-c4ccncc4)nc(-c4ccc(S(C)=O)cc4C)n3C)ccc2c1 (stereo not drawn) | – | -15.7 |
| Cc1c2ccc(N(C)c3ccnc(Nc4cccc(S(N)(=O)=O)c4)n3)cc2nn1C | 13 µM (active) | – |
| FC(F)(F)CNc1nccc(-c2cnn3ncccc23)n1 | – | -26.5 |
| c1ccc(-c2[nH]ncc2-c2ccnc(-c3ccc(OCCN4CCOCC4)cc3)c2)nc1 | – | 2.73 |
| Cc1ccc(C(=O)NC2CCCCC2)cc1-c1ccc(C(=O)NCC2CC2)cc1 | – | -11 |
| CS(=O)(=O)CCNCc1nc(-c2ccc3ncnc(Nc4ccc(F)c(Cl)c4)c3c2)cs1 | – | 4.87 |
| Cn1cc(C=C2C(=O)Nc3cccnc32)c2ccccc21 | 14.6 µM (active) | – |
| CCS(=O)(=O)c1ccc(OC)c(Nc2ncc(-c3cccc(C(C)=O)c3)o2)c1 | – | -1.52 |
| Clc1ccc(CNc2nccc(-c3cnn4ncccc34)n2)cc1 | – | 2.79 |
